# Eya2 phos inh: qHTS Assay for Inhibitors of the Phosphatase Activity of Eya2; Protein phosphatase EYA2 (Homo sapiens), O00167; actives 0.006% (n = 330,000); Potency, µM (top dose mostly 76.9 µM), for the others: top-dose activity, negative = inhibition, hits mostly inhibitors; AID 488837, 2010; recombinant Eya2, OMFP fluorescence dephosphorylation (OMFP is methylfluorescein phosphate); also: % is scaled to controls: 0 for no effect and ±100 for the full control effect
#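 Eya2 protein (added as 0.2 uM solution) was preincubated with compound for 10 min at ambient temperature in 50 mM HEPES pH 7.5, 50 mM NaCl, 5 uM MgCl2, 0.05% BSA, 1 mM DTT. OMFP (added at 50 uM) then reacted 10 min; fluorescence read at 485/525 nm.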
# ALOX12 inh: Primary qHTS assay for inhibitors of human arachidonate 12S-lipoxygenase (ALOX12): Round 2. Polyunsaturated fatty acid lipoxygenase ALOX12 (Homo sapiens), P18054. purified 12hLO, xylenol orange hydroperoxide absorbance. Potency, µM (doses to about 108 µM), inactives show at the top dose activity change, negative = inhibition, most hits filed as inhibitors. actives 1.1% (n = 580,000). AID 1671190, 2021; also: % is scaled to controls: 0 for no effect and ±100 for the full control effect
# Target sequence (P18054 whole entry, looked up): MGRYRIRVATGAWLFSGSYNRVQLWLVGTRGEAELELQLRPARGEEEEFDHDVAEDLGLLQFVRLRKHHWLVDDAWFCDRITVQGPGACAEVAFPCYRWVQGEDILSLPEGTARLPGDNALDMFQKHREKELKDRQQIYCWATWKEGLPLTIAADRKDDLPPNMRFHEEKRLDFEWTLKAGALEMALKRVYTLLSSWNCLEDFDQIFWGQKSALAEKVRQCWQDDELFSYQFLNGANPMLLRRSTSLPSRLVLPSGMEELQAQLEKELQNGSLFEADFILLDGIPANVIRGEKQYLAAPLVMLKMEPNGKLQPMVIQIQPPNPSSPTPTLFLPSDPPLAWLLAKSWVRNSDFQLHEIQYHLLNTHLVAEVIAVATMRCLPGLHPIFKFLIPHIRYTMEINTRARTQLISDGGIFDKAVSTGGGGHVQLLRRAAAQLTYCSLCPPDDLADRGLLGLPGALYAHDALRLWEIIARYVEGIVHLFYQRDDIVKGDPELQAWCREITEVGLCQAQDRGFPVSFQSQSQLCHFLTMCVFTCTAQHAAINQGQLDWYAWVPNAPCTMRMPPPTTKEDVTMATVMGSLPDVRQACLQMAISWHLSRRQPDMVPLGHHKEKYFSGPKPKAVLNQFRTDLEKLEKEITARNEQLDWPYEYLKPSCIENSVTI
#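 Purified human 12hLO at 150 nM in 25 mM Hepes, 0.01% Triton X-100, pH 7.0, preincubated 15 min at room temperature with compound. Reaction started with 40 uM arachidonic acid, 30 min at room temperature. Hydroperoxide measured by Fe-xylenol orange, 573/405 nm absorbance ratio.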
# PTAP TSG101 blk: qHTS Assay for Iinhibitors of HIV-1 Budding by Blocking the Interaction of PTAP/TSG101; Potency, µM (top dose mostly 115 µM), for the others: at the top dose activity change, negative = inhibition, actives largely listed as inhibitors; 340,000 tested, under 10 active; Tumor susceptibility gene 101 protein (Homo sapiens), Q99816; AID 493005, 2010; Fluorescence polarization, FITC-PTAP peptide / Tsg101 binding; active = well fitted inhibition curve with a large enough effect in the main read-out, with a control signal flat, not every such curve was filed as active; inconclusive = small, poorly fitted or top-dose-only effect, or effect the other way, or a change in a side signal; inactive = no such curve, though single readings can be large or run the other way; also: % of control where 0% means no effect
#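 Fluorescence anisotropy tracks displacement of a FITC-tagged PTAP peptide (50 nM) from the Tsg101 binding domain (10 uM), following a 20 min room-temperature incubation at pH 7.5.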
# USP2a block: qHTS Assay for Inhibitors of Ubiquitin-specific Protease USP2a Using CHOP2 as the Reporter | Ubiquitin carboxyl-terminal hydrolase 2 (Homo sapiens), O75604 | USP2 core, Ub-CHOP2 coupled fluorogenic reporter, 485/531 | Potency, µM (titrated, usually from 38.3 µM), for the others: at the top dose activity change, negative = inhibition, most hits filed as inhibitors | actives 0.01% (n = 330,000);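 also: plate controls were DMSO wells for no effect and full inhibition by NEM control for full effect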
#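 USP2 core (10nM final) preincubated 30min RT with compound in 20mM Tris-HCl pH 8.0, 2mM CaCl2, 2mM beta-mercaptoethanol, 0.05% CHAPS; 25nM Ub-CHOP2 plus 25nM reporter substrate added, fluorescence (Ex485/Em531) read after 60min.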
# The depositor's hits bear a star; i = inactive; ? = inconclusive; · = no result given; [ ] = another dose, or the depositor's remark. This is a sample that favours compounds with a hit; in the whole collection about 1.1% have one here. Unless noted, calls follow the shape of the dose curve; as a rule, active = well fitted curve in the direction sought with a large enough effect; inconclusive = small, poorly fitted or top-dose-only effect, or another doubt; inactive = no such curve, though single readings can be large; an effect the other way counts as inactive or inconclusive. Potency is read from the fitted curve at half-maximal effect.
SMILES,Eya2 phos inh,ALOX12 inh,PTAP TSG101 blk,USP2a block
COc1ccc2c(c1)CCCC(Br)C2=O (stereo unspecified),·,40µM*,0%,·
N#Cc1ccc(CN2CCC3(Cc4ccccc4CNC3=O)C2)cc1 (stereo unspecified),·,0%[6.33 µM],·,·
O=C(O)c1ccc(N2C(=O)c3[nH]nc(-c4ccccc4)c3C2c2ccccc2)cc1 (stereo unspecified),-6%,1%,-3%,0%
COc1ccc(CC(=O)Nc2ccc3c(C)cc(=O)oc3c2)cc1OC,-17%,9%,-1%,0%
O=C(O)/C=C/C(=O)NCc1csc2ccccc12,-10%,25µM*,-3%,-2%
CC(C)(C)C1CCc2[nH]nc(C(=O)N3CCc4nn(CC#N)c(=O)n4CC3)c2C1 (stereo unspecified),·,74%,·,·
Cc1ccsc1C(=O)N1CCN(S(=O)(=O)c2cccs2)CC1,3%,i,-6%,1%
Cc1ccc(-n2c(C)cc(/C=N/NC(N)=S)c2C)cc1,-2%,45µM*,-5%,1%
C/C(=N\Nc1ccc(F)cc1F)c1ccc(F)cc1,10%,·,·,-1%
COC(=O)c1ccc(COC(=O)c2cc3c(s2)CCC3)o1,·,8.9µM*,·,·
COc1ccccc1CNC(=O)COC(=O)c1cc(-c2ccco2)nc2ccccc12,5%,?,-3%,-1%
CCc1nc(N2CCC(C)CC2)c2oc3ccccc3c2n1,0%,11µM*,-2%,-7%
CC1Oc2ccc(NC(=O)c3ccc(Cl)cc3)cc2CN(Cc2cc(F)cc(F)c2)C1=O (stereo unspecified),·,15%,·,·
O=C1[C@@H]2C[C@@H](CN2C2CCCC2)Oc2ccccc2N1Cc1ccccc1,·,-11%[176 µM],·,·
Oc1c(Cl)cc(Cl)cc1C1Nc2ccccc2-n2cccc21 (stereo unspecified),13%,191%,-3%,4%
CC(=O)c1ccc(NC(=O)C(C)Oc2cccc(F)c2)cc1 (stereo unspecified),·,31%,·,·
CCC(=O)Nc1cccc(NC(=S)NC(=O)c2ccccc2)c1,-5%,-28%,0%,1%
N#Cc1c(-c2ccco2)nc(SCC(=O)Nc2cccc(Cl)c2)[nH]c1=O,-1%,22µM*,-7%,-5%
Cc1ccc(N(C(C)C(=O)NCc2ccccn2)S(C)(=O)=O)cc1C (stereo unspecified),·,25%,·,·
O=C(O)/C(=C\C=C\c1ccco1)NC(=O)c1ccccc1,·,1.6µM*,·,·
COc1ccc(-n2c(COc3cccc(C)c3)n[nH]c2=S)cc1,11%,8.9µM*,-5%,0%
CCOc1cccc(C(c2c[nH]c3ccccc23)c2c[nH]c3ccccc23)c1O,·,4µM*,·,·
Cc1cccc(Oc2c(C(F)(F)F)oc3cc(OC(=O)c4cncc(Br)c4)ccc3c2=O)c1,·,8.9µM*,·,·
CCCCn1c(/C=C/c2ccco2)nc2ccccc21,-4%,?,0%,3%
O=C1CCC(C(=O)Nc2cccc(S(=O)(=O)Nc3ccccc3F)c2)=NN1,-13%,32µM*,-2%,-2%
SMILES,Eya2 phos inh,ALOX12 inh,PTAP TSG101 blk,USP2a block
Cc1ccc(-c2cc(C(=O)Nc3nnc(C4CC4)s3)c3ccccc3n2)o1,·,7.9µM*,·,·
COc1ccc(C(=O)Nc2c(C)nc(Nc3ccc(C)cc3)nc2Nc2ccc(C)cc2)cc1OC,·,0%,·,·
O=C(NC(=S)NCc1ccccc1)c1ccc2c(c1)OCO2,-6%,16µM*,-3%,-1%
C=C(C)C[C@H]1CC=C[C@H](CC(=C)C)[N+]1(C)C,·,18µM*,·,·
COc1ccc(C2C(C#N)=C(N)Oc3cc(C)n(Cc4ccc5c(c4)OCO5)c(=O)c32)cc1 (stereo unspecified),·,-14%,·,·
CC(=O)N1CCC2(CC1)C/C(=N\NC(=S)Nc1ccc(C)cc1)c1cc(O)ccc1O2,?,45µM*,-4%,3%
CCc1cc2c(C)cc(=O)oc2cc1OCC(=O)c1ccccc1,·,5%,·,·
COc1cccc(-c2cncnc2NCc2ccc(OC)cc2OC)c1,·,13µM*,·,·
O=C(O)CSc1cc(NS(=O)(=O)c2ccc(Cl)cc2)c2ccccc2c1O,15%,2.8µM*,-7%,2%
CCOC(=O)[C@]12CCC=C1N(Cc1ccc3c(c1)OCO3)C(=O)[C@H](CC(=O)NCCCCc1ccccc1)C2,·,-1%,·,·
CC(=O)c1c(N2CCN(Cc3ccccc3)CC2)[nH]c(-c2ccccc2)nc1=S,12%,40µM*,4%,1%
CCOc1ccc(NC(=S)Nc2ccc(OCC)cc2)cc1,11%,?,-2%,-2%
Cc1cc(N2CCCC2)n2nc(-c3ccccc3C)nc2n1,·,34%,·,·
S=C(NCCCc1ccccc1)NC1CCCCC1,-4%,45µM*,-2%,-1%
CC1CCCN(C(=O)c2ccccc2NS(=O)(=O)c2cccc(C(F)(F)F)c2)C1 (stereo unspecified),·,24%,·,·
CN(C)c1ccc(C=Nc2ccc(Nc3ccccc3)cc2)cc1,·,7.9µM*,·,·
Cc1cc(C)c(NC(=O)CSc2nncn2C)c(Cl)c1,·,9%,·,·
COc1ccc(C(=O)N2CCC3(CC2)NC(=O)N(c2cccc(F)c2)N3)c(OC)c1,·,1.3µM*,·,·
C[C@H]1[C@@H]2[C@@H](O)C([C@H](C)C(=O)NCc3cccs3)CC[C@@]2(C)CC[C@@H]1NC(=O)Cc1ccccc1 (stereo partly specified),·,17%,·,·
Cc1ccc2oc(SCc3noc(CCC(=O)Nc4ccc5ccccc5c4)n3)nc2c1,·,3%,·,·
O=C1CCSc2ccc(C(=O)NO)cc2N1,·,40µM*,·,·
CC1CC(C)(C)NC(=S)N1CCC(=O)N1CCc2ccccc2C1 (stereo unspecified),-23%,40µM*,-1%,0%
O=C(N/N=C/c1ccc(Cl)cc1Cl)c1cccc(F)c1,-20%,13%,-4%,-2%
COCCN1C(=O)c2ccccc2C(C(=O)Nc2ccc3c(c2)OCO3)C12CCCC2 (stereo unspecified),·,2%,·,·
CCc1c(C)sc(NC(C)=O)c1C#N,·,32µM*,·,·
Cc1ccc(S(=O)(=O)N2CCN(C(=O)c3cc4cc(C)ccc4nc3C)CC2)cc1,·,40µM*,·,·
